# Source: PubChem BioAssay AID1932 (Vanderbilt High Throughput Screening Facility, 2009)
# Values without a mark were called inactive. How the calls were made is not given here.
# Molecular target: Muscarinic acetylcholine receptor M1 (Rattus norvegicus) (UniProt P08482)
# Experiment: M1 potentiation check of M4 PAM analogs – cell-based, ACh fold-shift, calcium mobilization, selectivity assay for M4 PAM project, SAR follow-up (AID 1932)
# Details: rM1-expressing cells, ACh CRC fold-shift; series mostly up to 1 µM; ACh response, % max: at the top concentration
# Muscarinic acetylcholine receptor M1 (Rattus norvegicus), sequence (P08482 whole entry, looked up): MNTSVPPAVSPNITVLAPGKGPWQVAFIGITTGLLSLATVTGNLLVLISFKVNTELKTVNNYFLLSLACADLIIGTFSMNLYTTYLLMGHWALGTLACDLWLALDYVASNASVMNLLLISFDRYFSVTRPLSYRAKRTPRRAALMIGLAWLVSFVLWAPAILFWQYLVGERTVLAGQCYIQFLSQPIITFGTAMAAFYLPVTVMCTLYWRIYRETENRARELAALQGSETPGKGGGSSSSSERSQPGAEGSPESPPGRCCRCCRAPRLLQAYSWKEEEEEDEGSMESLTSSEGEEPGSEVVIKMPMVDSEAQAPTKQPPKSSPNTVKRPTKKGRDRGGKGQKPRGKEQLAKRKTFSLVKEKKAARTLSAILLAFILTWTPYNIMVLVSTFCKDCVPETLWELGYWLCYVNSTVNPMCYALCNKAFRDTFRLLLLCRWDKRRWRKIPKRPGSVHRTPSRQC
row,Structure (SMILES),"ACh response, % max"
1,Cc1cc(OCc2ccncc2)nc2sc(C(=O)NCc3cc(F)ccc3F)c(N)c12,92.8
2,COc1ccc(CNC(=O)c2sc3nc(OCc4ccncc4)cc(C)c3c2N)cc1,96.3
3,Cc1cc(OCc2ccncc2)nc2sc(C(=O)NCc3cccc(F)c3F)c(N)c12,92.3
4,Cc1cc(OCCN2CCOCC2)nc2sc(C(=O)NC(C)(C)C)c(N)c12,93.7
